Test results reported in PubChem BioAssay AID624125 (The Scripps Research Institute Molecular Screening Center, 2012).
Out of some 360,000 compounds screened, about 2,600 (0.72%) were called active.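 Rule for the calls: active = inhibition above its plate's cutoff, the mean inhibition of sample wells plus 3 SD (cut at about 27% in these data); inactive = the rest.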 The full list was thinned out, with actives kept by preference.

The molecules below were run against Muscarinic acetylcholine receptor M4 (Homo sapiens) (UniProt P08173) (assay: human M4 muscarinic receptor antagonists, primary screen, CHO cells, Fluo-8 calcium fluorescence (AID 624125;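 note: 0% = acetylcholine EC80 with DMSO and 100% = DMSO without agonist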)). Details: CHO-hM4 cells, ACh EC80, Fluo-8 calcium fluorescence; at 3 µM; stronger effect = higher value.
Sequence of Muscarinic acetylcholine receptor M4 (Homo sapiens) (P08173 whole entry, looked up): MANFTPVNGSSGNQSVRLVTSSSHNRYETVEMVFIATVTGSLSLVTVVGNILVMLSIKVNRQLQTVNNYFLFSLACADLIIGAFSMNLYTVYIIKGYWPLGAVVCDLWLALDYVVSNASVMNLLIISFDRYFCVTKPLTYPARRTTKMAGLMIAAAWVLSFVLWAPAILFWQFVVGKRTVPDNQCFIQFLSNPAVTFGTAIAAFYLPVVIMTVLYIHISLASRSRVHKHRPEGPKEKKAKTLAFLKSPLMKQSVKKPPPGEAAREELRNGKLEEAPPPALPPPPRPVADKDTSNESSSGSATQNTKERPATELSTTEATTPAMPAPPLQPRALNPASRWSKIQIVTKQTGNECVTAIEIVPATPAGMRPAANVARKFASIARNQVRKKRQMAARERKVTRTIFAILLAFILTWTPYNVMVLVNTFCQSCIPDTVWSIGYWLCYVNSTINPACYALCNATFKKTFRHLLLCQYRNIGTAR

| Compound | inhibition |
| --- | --- |
| CCCOc1ccc(F)cc1-c1cc(C(=O)Nc2ccc(F)cc2)[nH]n1 | -2.62% (inactive) |
| Cc1nc2c(OCc3cccc(Cl)c3)cccn2c1N(C)CC1CC1 | 8.19% (inactive) |
| N/C(=N\OC(=O)Nc1ccc(Cl)c(Cl)c1)c1ncc(C(F)(F)F)cc1Cl | 27% (active) |
| Cc1cccc(CSc2nc3c(c(=O)n2C)SCC3)c1 | 30.4% (active) |
| Nc1ccc(SCCN2C(=O)c3ccccc3C2=O)cc1 | 2.61% (inactive) |
| Cc1cccc(NC(=O)c2nc[nH]c2C(=O)NCC(=O)OCc2ccccc2)c1 | 29.3% (active) |
| CC(C)(C)NC(=O)/C(=C/c1cccnc1)NC(=O)c1ccco1 | -1.31% (inactive) |
| CSCCC(NS(=O)(=O)c1ccccc1F)C(=O)N1CC=C(c2ccccc2)CC1 (stereo not drawn) | 3.15% (inactive) |
| CS(=O)(=O)N1CCN(CC(=O)NC2CCCC2)CC1 | 1.25% (inactive) |
| Fc1ccccc1COc1ccccc1CNCc1ccncc1 | -4.74% (inactive) |
| CC1(C(=O)NS(=O)(=O)c2ccccc2Cl)CCN1C(=O)c1cccc(F)c1 (stereo not drawn) | 3.33% (inactive) |
| CCC(=O)c1ccc(OCC(=O)N(CC)CC2COc3ccccc3O2)cc1 (stereo not drawn) | -18.3% (inactive) |
| CC1O[C@@H](OC2C(O)C(C)O[C@H](OC(=O)[C@]34CCC(C)(C)C[C@H]3C3=CCC5[C@@]6(C)CC(O)C(O[C@@H]7OC(CO)C(O)[C@@H](O)[C@@H]7O)[C@@](C)(C(=O)O)C6CC[C@@]5(C)[C@]3(CO)CC4)C2O[C@H]2OC(C)[C@@H](O[C@@H]3OCC(O[C@@H]4OC(CO)C(O)[C@H](O)C4O)[C@@H](O)[C@@H]3O)[C@H](O)C2O)C(O)C(O)C1O (stereo partly drawn) | 4.49% (inactive) |
| COc1ccc(CC(=O)Nc2c3c(nn2-c2cccc(Cl)c2)CS(=O)C3)cc1 (stereo not drawn) | 3.64% (inactive) |
| O=C(CSCc1c(F)cccc1Cl)NCC1CCCO1 (stereo not drawn) | -3.01% (inactive) |
| O=C(/C=C(O)/C=C/c1ccc(O)cc1)/C=C/c1ccc(O)cc1 | 41.4% (active) |
| CCc1cc2c(NC3CCCC3)ncnc2s1 | 11.2% (inactive) |
| CC12CN(Cc3ccccc3)CC(C)(CN(Cc3ccccc3)C1)C2=NO | 31.4% (active) |
| NC1=NC(=O)S/C1=C\c1ccc(O)cc1 | 0.37% (inactive) |
| O=C(Nc1ccccc1C(=O)N1CCOCC1)c1ccc(Cl)cc1 | -14.3% (inactive) |

| Compound | inhibition |
| --- | --- |
| CCN(CC(=O)Nc1ccc(OC)cc1)C(=O)c1ccc(=O)n(Cc2ccccc2)n1 | 6.9% (inactive) |
| C=CCn1c(SCC(=O)NCc2ccccc2)nnc1-c1cc(Br)ccc1O | 10.6% (inactive) |
| CCOC(=O)c1cnc(Nc2nc3ccccc3o2)nc1CSC(=S)N1CCCCC1 | -1.75% (inactive) |
| Cc1cc(=O)[nH]c(Nc2cccc(Br)c2)n1 | 4.17% (inactive) |
| Cc1cc(C)c(S(=O)(=O)c2cc(F)ccc2C)c(=O)[nH]1 | 1.71% (inactive) |
| C=C(C)c1cccc(C(C)(C)NC(=O)N2CCN(c3ncccn3)CC2)c1 | 6.08% (inactive) |
| COc1ccc(NS(=O)(=O)c2ccc(Oc3c(C#N)cccc3C#N)cc2)cc1 | 15% (inactive) |
| CC1(C)C2CC[C@]3(C)C(CC=C4[C@@H]5C[C@@](C)(CO)CC[C@]5(C(=O)O)CC[C@]43C)[C@@]2(C)CC[C@@H]1O (stereo partly drawn) | 45.8% (active) |
| CCCC(C(=O)OCCN(CC)CC)(c1ccccc1)c1ccccc1 | 42.8% (active) |
| CCC(C)NCCOCCOc1ccc(Br)cc1C (stereo not drawn) | 6.84% (inactive) |
| CC[C@@H]1Cc2cc(O)ccc2C2=C1c1ccc(O)cc1C[C@H]2CC | 72.5% (active) |
| CC(CN1CCCCC1)c1ccccc1 (stereo not drawn) | 5.04% (inactive) |
| Cc1cc(S(=O)(=O)N2CCOCC2)ccc1OCC(=O)Nc1cccc(C(F)(F)F)c1 | 14.2% (inactive) |
| COc1ccc(-c2nc(N)sc2C2(O)C(=O)Nc3c(Br)cc(F)cc32)cc1OC (stereo not drawn) | -0.95% (inactive) |
| CSCCC1NC(=O)N(CC(=O)Nc2cccc(S(=O)(=O)N3CCCCCC3)c2)C1=O (stereo not drawn) | -15.2% (inactive) |
| COc1ccccc1CNc1nc(Nc2ccccc2Cl)c2sccc2n1 | 3.54% (inactive) |
| O=c1[nH]c(=O)n(Cc2ccco2)c2c1C(C(F)(F)F)(C(F)(F)F)N=C(c1ccco1)N2 | 4% (inactive) |
| CCC(CC)C(C(=O)NC1CCCC1)N1CCN(c2cc(C)nc3ccccc23)CC1 (stereo not drawn) | -16.6% (inactive) |
| O=C(CNS(=O)(=O)c1ccc2c(c1)OCCCO2)N1CCN(c2ccc(F)cc2)CC1 | -7.25% (inactive) |
| CC1(C)C[C@H]2C3=CCC4[C@@]5(C)CC[C@H](O)[C@](C)(CO)C5CC[C@@]4(C)[C@]3(C)C[C@@H](O)[C@@]2(CO)[C@@H](O)[C@@H]1O (stereo partly drawn) | -13.3% (inactive) |

| Compound | inhibition |
| --- | --- |
| COc1ccccc1C(CNC(=O)c1cccc(NS(=O)(=O)c2ccc(Br)cc2)c1)N(C)C (stereo not drawn) | 10.7% (inactive) |
| COc1ccc(NC(=O)N(C)C[C@@H]2OCc3cn(nn3)CCCC(=O)N([C@H](C)CO)C[C@H]2C)c(OC)c1 | 8.28% (inactive) |
| CN(C)Cc1ccc(F)cc1Sc1cc(Cl)ccc1Cl | 43.8% (active) |
| CCc1cccc(NC(=O)COC(=O)c2cc(=O)c3ccccc3o2)c1 | -0.31% (inactive) |
| CCOC(=O)[C@H]1[C@H]2COc3ccc(C)cc3[C@@H]2N2C(=O)CN(Cc3ccc(F)cc3)C(=O)[C@@]12C | 56.2% (active) |
| CC(C)Nc1nnc(SC(C)C(=O)N(C)C2CCCCC2)s1 (stereo not drawn) | 3.18% (inactive) |
| CN(Cc1c(F)cccc1Cl)S(=O)(=O)c1cccs1 | -12.9% (inactive) |
| CCC(Oc1ccccc1)C(=O)NCc1cccnc1 (stereo not drawn) | -2.11% (inactive) |
| COc1cccc(CNc2nc(NCc3cccs3)nc3ccsc23)c1 | 48.6% (active) |
| CN(CCN1CCOCC1)Cc1nc(-c2ccc3c(c2)OCO3)no1 | 8.12% (inactive) |
| Cc1cc(OCCN2CCCC2)ccc1C(C)C | -0.72% (inactive) |
| CC(C)(C)Nc1c(-c2cccs2)nc2ccccn12 | 6.54% (inactive) |
| CCn1c(CNC(=O)c2cc(OC)c(OC)c(OC)c2)cc2cc(C)ccc21 | 28.2% (active) |
| Cc1ccc(NC(=O)C(C)OC(=O)Cc2c[nH]c3ccccc23)cc1S(=O)(=O)N1CCOCC1 (stereo not drawn) | -17.2% (inactive) |
| COc1ccccc1OCc1nnc(SCC(N)=O)n1-c1ccccc1 | -4.24% (inactive) |
| CCNS(=O)(=O)c1ccc(NC(=O)Nc2cccc(C(F)(F)F)c2)cc1 | 30.8% (active) |
| O=C(CN1CCCCCC1)Nc1ccc(Cl)cc1F | -14.1% (inactive) |
| C=CC1=C(C(=O)O)N2C(=O)[C@@H](NC(=O)/C(=N/OCC(=O)O)c3csc(N)n3)[C@H]2SC1 | -12.2% (inactive) |
